PubChem BioAssay (Tox21)
Inconclusive results are not listed. A number with no mark means an inactive call. Calls come from the whole dose curve; as a rule, active = well fitted curve in the direction sought with a large enough effect in the repeat runs; inconclusive = weak or mixed curves; inactive = no such curve, though single readings can be large; an effect the other way counts as inactive or inconclusive.

Tested on: not listed separately
Test: qHTS assay to identify aromatase inhibitors - cell viability counter screen (AID 743084);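 note: cells stimulated with testosterone during compound exposure; nearly all actives have a fitted effect of over 55% in size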
Settings: MCF-7 aro ERE viability, CellTiter-Fluor, 24 h; series mostly up to 70.3 µM; activity change, negative = cytotoxicity: at the top concentration
% is set by controls: 0 for no effect and ±100 for the full control effect.

| SMILES | activity change, negative = cytotoxicity |
| --- | --- |
| CC(=O)C1CCCCC1=O (centres undefined) | 5.32% |
| C=CC(C)(CCC=C(C)C)OC(=O)CC (centres undefined) | -3.73% |
| CCCCN1C=CN(C)C1 | -3.72% [at 32.5 µM] |
| Cc1ccc(-c2ncc(Cl)cc2-c2ccc(S(C)(=O)=O)cc2)cn1 | -15.2% |
| C=COCC1CCC(COC=C)CC1 (centres undefined) | 3.07% |
| O=S(=O)(O)c1cccc(S(=O)(=O)O)c1 | 16.2% |
| O=C(CO)[C@@H](O)[C@H](O)[C@@H](O)CO | -0.486% |
| CCCCCCCC1CCCC1=O (centres undefined) | -7.46% |
| C=CCOCC(O)CO (centres undefined) | 7.95% |
| O=C(O)Cc1csc(-c2ccc(Cl)cc2)n1 | 19.5% |
| CCC(C)(CCCC(C)C)OC(C)=O (centres undefined) | 0.588% |
| CC(=O)Oc1cccc(C)c1 | -0.616% |
| [K+] | 11% |
| CC(C)=CCC/C(C)=C/C#N | 2.68% [at 95 µM] |
| CCOC(=O)COc1cc(-n2ncc(C(F)(F)F)c(C)c2=O)c(F)cc1Cl | -8.5% |
| C=CC(=O)OCCCl | 12.2% [at 95 µM] |
| C1CCC2(CCCCO2)OC1 | 0.0043% |
| O=C(O)CNC(=O)c1ccc(CO)o1 | 19.8% |
| Cc1cccc(C)c1NC(=O)CC12CCCN1CCC2 | -2.1% |

| SMILES | activity change, negative = cytotoxicity |
| --- | --- |
| CCCC[N+](C)(CCCC)CCCC | -5.87% |
| CC(C)(N)C#N | 15.2% [at 95 µM] |
| CCCCN(CCC(=O)OCC)C(C)=O | -1.15% |
| CO[Si](C)(OC)c1ccccc1 | -12.3% |
| CCCCCCCCCCCCCCCCCCO | 12.9% |
| CCC1C(=O)OCC1Cc1cncn1C (centres undefined) | -3.02% |
| O=S(=O)(O)c1cc(O)c(O)c(S(=O)(=O)O)c1 | 14% |
| CCCCCC(=O)OCCc1ccccc1 | -2.17% |
| O=C(O)c1cc(C(=O)O)cc(C(=O)O)c1 | 0.758% [at 95 µM] |
| CCCCOCCOC(=O)COc1cc(Cl)c(Cl)cc1Cl | 17.9% |
| OCCCCCO | -0.908% [at 95 µM] |
| CN(C)CCN(C)CCN(C)C | -0.011% |
| CC(=O)c1cnccn1 | 0.968% [at 95 µM] |
| CCCCOC(=O)CCC(C)=O | -12.6% |
| CC(C)c1ccc2ncccc2c1 | 2.4% |
| CCOC(=O)COC(=O)c1ccccc1C(=O)OCC | 11.8% |
| CCCCCCCCCCOc1cc2c(=O)c(C(=O)OCC)c[nH]c2cc1OCC | -1.8% |
| CCN[C@H]1C[C@H](C)S(=O)(=O)c2sc(S(N)(=O)=O)cc21 | -0.105% |
| CCNS(=O)(=O)c1ccc(C)cc1 | -2.78% [at 95 µM] |

Biological target: Aryl hydrocarbon receptor (Homo sapiens) (UniProt P35869)
Test: qHTS assay to identify small molecule that activate the aryl hydrocarbon receptor (AhR) signaling pathway (AID 743085);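 note: HG2L7.5c1 human HepG2 liver cells with stably integrated DRE-driven firefly reporter; nearly all actives have a fitted effect of over 15% in size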
Settings: HepG2 AhR-luc (HG2L7.5c1), luciferase, 24 h; series mostly up to 70.3 µM; activation: at the top concentration
Procedure, shortened: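 HepG2 cells stably carrying a 20-DRE firefly luciferase reporter (HG2L7.5c1) treated with compound for 24 hr at 37C. Luciferase read by ONE-Glo luminescence, with CellTiter-Fluor viability read first.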

Sequence of Aryl hydrocarbon receptor (Homo sapiens) (P35869 whole entry, looked up): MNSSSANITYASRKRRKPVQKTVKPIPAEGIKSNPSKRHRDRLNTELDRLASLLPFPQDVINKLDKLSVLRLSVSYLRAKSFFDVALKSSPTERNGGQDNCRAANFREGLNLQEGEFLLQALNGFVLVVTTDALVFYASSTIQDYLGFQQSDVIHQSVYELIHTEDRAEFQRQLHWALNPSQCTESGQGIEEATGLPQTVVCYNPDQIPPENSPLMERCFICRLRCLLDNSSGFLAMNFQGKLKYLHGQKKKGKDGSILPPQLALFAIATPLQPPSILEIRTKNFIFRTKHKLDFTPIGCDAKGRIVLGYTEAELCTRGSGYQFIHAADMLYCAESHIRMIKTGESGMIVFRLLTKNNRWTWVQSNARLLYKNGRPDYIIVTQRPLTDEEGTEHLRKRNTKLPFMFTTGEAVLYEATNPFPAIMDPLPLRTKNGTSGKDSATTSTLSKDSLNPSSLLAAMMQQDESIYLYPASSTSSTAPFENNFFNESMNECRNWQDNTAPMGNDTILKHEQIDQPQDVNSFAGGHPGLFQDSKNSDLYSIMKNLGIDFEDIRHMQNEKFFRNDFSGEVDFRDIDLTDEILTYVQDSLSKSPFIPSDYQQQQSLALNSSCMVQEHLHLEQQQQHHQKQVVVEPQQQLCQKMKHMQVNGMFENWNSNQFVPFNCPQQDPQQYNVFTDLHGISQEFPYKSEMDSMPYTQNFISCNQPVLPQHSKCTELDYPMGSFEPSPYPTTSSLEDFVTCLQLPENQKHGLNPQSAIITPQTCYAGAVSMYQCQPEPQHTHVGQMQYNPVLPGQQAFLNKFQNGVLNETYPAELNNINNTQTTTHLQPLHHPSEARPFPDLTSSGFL

| SMILES | activation |
| --- | --- |
| CC(=O)C1CCCCC1=O (centres undefined) | 0.178% |
| C=CC(C)(CCC=C(C)C)OC(=O)CC (centres undefined) | 0.574% |
| CCCCN1C=CN(C)C1 | -5.92% [at 32.5 µM] |
| Cc1ccc(-c2ncc(Cl)cc2-c2ccc(S(C)(=O)=O)cc2)cn1 | 0.416% |
| C=COCC1CCC(COC=C)CC1 (centres undefined) | -0.759% |
| O=S(=O)(O)c1cccc(S(=O)(=O)O)c1 | 2.24% |
| O=C(CO)[C@@H](O)[C@H](O)[C@@H](O)CO | 1.62% |
| CCCCCCCC1CCCC1=O (centres undefined) | -0.417% |
| C=CCOCC(O)CO (centres undefined) | -0.136% |
| O=C(O)Cc1csc(-c2ccc(Cl)cc2)n1 | 0.555% |
| CCC(C)(CCCC(C)C)OC(C)=O (centres undefined) | -0.903% |
| CC(=O)Oc1cccc(C)c1 | -0.489% |
| [K+] | -0.0148% |
| CC(C)=CCC/C(C)=C/C#N | -0.513% [at 95 µM] |
| CCOC(=O)COc1cc(-n2ncc(C(F)(F)F)c(C)c2=O)c(F)cc1Cl | -0.21% |
| O=C(O)CNC(=O)c1ccc(CO)o1 | 4.06% |
| Cc1cccc(C)c1NC(=O)CC12CCCN1CCC2 | -0.793% |
| CCCC[N+](C)(CCCC)CCCC | -0.0074% |
| CCCCN(CCC(=O)OCC)C(C)=O | -0.543% |
| CO[Si](C)(OC)c1ccccc1 | -0.407% |
| CCC1C(=O)OCC1Cc1cncn1C (centres undefined) | -0.383% |
| CCCCCC(=O)OCCc1ccccc1 | -0.426% |
| O=C(O)c1cc(C(=O)O)cc(C(=O)O)c1 | 0.0565% [at 95 µM] |
| CCCCOCCOC(=O)COc1cc(Cl)c(Cl)cc1Cl | 2.9% |
| OCCCCCO | 0.223% [at 95 µM] |
| CCCCOC(=O)CCC(C)=O | 1.53% |
| CC(C)c1ccc2ncccc2c1 | 4.78% |
| CCCCCCCCCCOc1cc2c(=O)c(C(=O)OCC)c[nH]c2cc1OCC | 0.304% |
| CCNS(=O)(=O)c1ccc(C)cc1 | -1.51% [at 95 µM] |

Tested on: not listed separately
Test: qHTS assay to identify small molecule that activate the aryl hydrocarbon receptor (AhR) signaling pathway - cell viability counter screen (AID 743086);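 note: HepG2 liver cells carrying the AhR DRE luciferase reporter; nearly all actives have a fitted effect of over 45% in size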
Settings: HepG2-AhR-luc viability, CellTiter-Fluor, 24 h; series mostly up to 70.3 µM; viability change, negative = cytotoxic: at the top concentration
Procedure, shortened: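 Cytotoxicity counter screen: CellTiter-Fluor signal (30 min, 37 C) in 4000 HepG2 cells/well carrying the DRE-luciferase reporter, following 24 h compound exposure at 37 C.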

| SMILES | viability change, negative = cytotoxic |
| --- | --- |
| CC(=O)C1CCCCC1=O (centres undefined) | 6.74% |
| Cc1ccc(-c2ncc(Cl)cc2-c2ccc(S(C)(=O)=O)cc2)cn1 | -2.27% |
| C=COCC1CCC(COC=C)CC1 (centres undefined) | 3.66% |
| O=C(CO)[C@@H](O)[C@H](O)[C@@H](O)CO | 9.77% |
| CCCCCCCC1CCCC1=O (centres undefined) | 11.5% |
| O=C(O)Cc1csc(-c2ccc(Cl)cc2)n1 | 17% |
| CCC(C)(CCCC(C)C)OC(C)=O (centres undefined) | -6.75% |
| CC(=O)Oc1cccc(C)c1 | -3% |
| [K+] | 18.1% |
| CC(C)=CCC/C(C)=C/C#N | -4.82% [at 95 µM] |
| C=CC(=O)OCCCl | -3.44% [at 95 µM] |
| C1CCC2(CCCCO2)OC1 | 0.578% |
| O=C(O)CNC(=O)c1ccc(CO)o1 | 7.81% |
| Cc1cccc(C)c1NC(=O)CC12CCCN1CCC2 | 1.66% |
| CCCC[N+](C)(CCCC)CCCC | -0.0873% |
| CC(C)(N)C#N | 15.8% [at 95 µM] |

| SMILES | viability change, negative = cytotoxic |
| --- | --- |
| CCCCN(CCC(=O)OCC)C(C)=O | 0.889% |
| CO[Si](C)(OC)c1ccccc1 | 0.72% |
| CCCCCCCCCCCCCCCCCCO | -5.34% |
| CCC1C(=O)OCC1Cc1cncn1C (centres undefined) | 1.72% |
| O=S(=O)(O)c1cc(O)c(O)c(S(=O)(=O)O)c1 | 4.49% |
| CCCCCC(=O)OCCc1ccccc1 | 9.23% |
| O=C(O)c1cc(C(=O)O)cc(C(=O)O)c1 | -0.698% [at 95 µM] |
| CCCCOCCOC(=O)COc1cc(Cl)c(Cl)cc1Cl | 8.15% |
| OCCCCCO | 15.4% [at 95 µM] |
| CN(C)CCN(C)CCN(C)C | -0.202% |
| CC(=O)c1cnccn1 | -5.46% [at 95 µM] |
| CCCCOC(=O)CCC(C)=O | -16.6% |
| CCOC(=O)COC(=O)c1ccccc1C(=O)OCC | 16.5% |
| CCCCCCCCCCOc1cc2c(=O)c(C(=O)OCC)c[nH]c2cc1OCC | -13.3% |
| CCN[C@H]1C[C@H](C)S(=O)(=O)c2sc(S(N)(=O)=O)cc21 | 9.53% |
| CCNS(=O)(=O)c1ccc(C)cc1 | 2.81% [at 95 µM] |
